Results as given in the supplement of paper PMC11172423.
A number with no mark means an inactive call.

What follows are compounds tested on Madurella mycetomatis MM55 (assay: growth relative to untreated control; higher = less inhibition, active = 20 or less). Conditions: 25 µM.
Procedure: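 Hyphal fragments of M. mycetomatis MM55 or F. senegalensis CBS197.79 in RPMI 1640/MOPS were exposed to each MMV COVID Box or Global Health Priority Box compound at 100 or 25 µM for 7 days at 37 °C. Viability was read with MTS (490 nm, M. mycetomatis) or resazurin (600 nm, F. senegalensis), background-corrected with a medium-only control and expressed as % growth relative to the untreated growth control. Inhibition of more than 80% was taken as growth inhibition.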

| Compound | growth |
| --- | --- |
| O=C(Nc1ccc(Cl)c(C(F)(F)F)c1)Nc1ccc(Cl)c(C(F)(F)F)c1 | 43.5% |
| O=C(NC1(CO)CCOCC1)c1cc2ccc(C(F)(F)F)cc2[nH]1 | 83.9% |
| Cc1c(-c2ccc(-c3ccccc3F)cc2)nc2ccc(F)cc2c1C(=O)O | 115% |
| Cc1noc(C2CN(C(=O)c3ccc(Nc4nccc(-c5ccc(Cl)cc5)n4)cc3)C2)n1 | 122% |
| CN(C)CCNC(=O)c1ccc(Nc2nccc(-c3ccc(Cl)c(Cl)c3)n2)cc1 | 5.83% (active) |
| COc1ccc2nc3cc(Cl)ccc3c(Nc3cc(CN4CCCC4)c(O)c(CN4CCCC4)c3)c2n1 | 76.3% |
| C[C@]1(c2nc3c(C(N)=O)cccc3[nH]2)CCCN1 | 130% |
| O=C1NCCN1CCN1CCC(c2cn(-c3ccc(F)cc3)c3ccc(Cl)cc23)CC1 | 5.95% (active) |
| CNc1ccc2cc(NC(=O)c3ccc(C(F)(F)F)c(Cl)c3)ccc2n1 | 6.89% (active) |
| CC(C)Oc1cccc(-c2ccc3nc(Nc4ncccc4N(C)C)cn3c2)n1 | 124% |
| CN1CCC[C@@H]1CCO[C@](C)(c1ccccc1)c1ccc(Cl)cc1 | 11.1% (active) |
| C[C@H]1c2cccc(O)c2C(=O)C2=C(O)[C@]3(O)C(O)=C(C(N)=O)C(=O)[C@@H](N(C)C)[C@@H]3[C@@H](O)[C@@H]21 | 63.1% |
| CC(C)(C)c1nc(-c2cccc(NS(=O)(=O)c3c(F)cccc3F)c2F)c(-c2ccnc(N)n2)s1 | 103% |
| CC(C)(C)Nc1ncc2nc(Nc3cccc(C(F)(F)F)c3)n(CC3CCNCC3)c2n1 | 107% |
| NC(=O)N1CCC(CC(=O)N2CCC([C@H]3c4ncc(Br)cc4CCc4cc(Cl)cc(Br)c43)CC2)CC1 | 3.17% (active) |
| O[C@@H](CNC[C@H](O)[C@H]1CCc2cc(F)ccc2O1)[C@@H]1CCc2cc(F)ccc2O1 | 5.79% (active) |
| O[C@@H](c1cc(C(F)(F)F)nc2c(C(F)(F)F)cccc12)[C@H]1CCCCN1 | 5.4% (active) |
| C=CCNc1nc(NCC=C)nc(N2CCN(C(c3ccc(F)cc3)c3ccc(F)cc3)CC2)n1 | 91.8% |
| Cc1ccc(C(=O)Nc2ccc(CN3CCN(C)CC3)c(C(F)(F)F)c2)cc1C#Cc1cnc2cccnn12 | 16.4% (active) |
| CN(C)C[C]1[CH][CH][CH][C]1CNc1ccnc2cc(Cl)ccc12.[CH]1[CH][CH][CH][CH]1.[Fe] | 33.7% |

Same assay, conditions: 100 µM

| Compound | growth |
| --- | --- |
| O=C(Nc1ccc(Cl)c(C(F)(F)F)c1)Nc1ccc(Cl)c(C(F)(F)F)c1 | 49.6% |
| O=C(NC1(CO)CCOCC1)c1cc2ccc(C(F)(F)F)cc2[nH]1 | 72.9% |
| Cc1c(-c2ccc(-c3ccccc3F)cc2)nc2ccc(F)cc2c1C(=O)O | 83.3% |
| Cc1noc(C2CN(C(=O)c3ccc(Nc4nccc(-c5ccc(Cl)cc5)n4)cc3)C2)n1 | 73.7% |
| CN(C)CCNC(=O)c1ccc(Nc2nccc(-c3ccc(Cl)c(Cl)c3)n2)cc1 | 4.93% (active) |
| COc1ccc2nc3cc(Cl)ccc3c(Nc3cc(CN4CCCC4)c(O)c(CN4CCCC4)c3)c2n1 | 40% |
| C[C@]1(c2nc3c(C(N)=O)cccc3[nH]2)CCCN1 | 87.6% |
| O=C1NCCN1CCN1CCC(c2cn(-c3ccc(F)cc3)c3ccc(Cl)cc23)CC1 | 4.92% (active) |
| CNc1ccc2cc(NC(=O)c3ccc(C(F)(F)F)c(Cl)c3)ccc2n1 | 77.4% |
| CC(C)Oc1cccc(-c2ccc3nc(Nc4ncccc4N(C)C)cn3c2)n1 | 84.6% |
| CN1CCC[C@@H]1CCO[C@](C)(c1ccccc1)c1ccc(Cl)cc1 | 4.37% (active) |
| C[C@H]1c2cccc(O)c2C(=O)C2=C(O)[C@]3(O)C(O)=C(C(N)=O)C(=O)[C@@H](N(C)C)[C@@H]3[C@@H](O)[C@@H]21 | 91.7% |
| CC(C)(C)c1nc(-c2cccc(NS(=O)(=O)c3c(F)cccc3F)c2F)c(-c2ccnc(N)n2)s1 | 82.4% |
| CC(C)(C)Nc1ncc2nc(Nc3cccc(C(F)(F)F)c3)n(CC3CCNCC3)c2n1 | 69.3% |
| NC(=O)N1CCC(CC(=O)N2CCC([C@H]3c4ncc(Br)cc4CCc4cc(Cl)cc(Br)c43)CC2)CC1 | 11.2% (active) |
| O[C@@H](CNC[C@H](O)[C@H]1CCc2cc(F)ccc2O1)[C@@H]1CCc2cc(F)ccc2O1 | 3.82% (active) |
| O[C@@H](c1cc(C(F)(F)F)nc2c(C(F)(F)F)cccc12)[C@H]1CCCCN1 | 4.2% (active) |
| C=CCNc1nc(NCC=C)nc(N2CCN(C(c3ccc(F)cc3)c3ccc(F)cc3)CC2)n1 | 83.9% |
| Cc1ccc(C(=O)Nc2ccc(CN3CCN(C)CC3)c(C(F)(F)F)c2)cc1C#Cc1cnc2cccnn12 | 10.5% (active) |
| CN(C)C[C]1[CH][CH][CH][C]1CNc1ccnc2cc(Cl)ccc12.[CH]1[CH][CH][CH][CH]1.[Fe] | 39.8% |
